Among all 25,000 compounds or so, about 970 (3.9%) were called active. Inconclusive results (about 8%) are left out. The rule behind the calls is not given here. The sample as a whole holds a higher share of actives than the screen did.
Experiments:
Assay in all cases: Primary Screen for Target Class Profiling of Small Molecule Inhibitors of Methyltransferases
[1] = molecular target: Catechol O-methyltransferase (Homo sapiens) (UniProt P21964); conditions: purified enzyme, MTase-Glo SAH luminescence; activity change, negative = inhibition: at 40 µM, stronger effect = lower value; outcome: 40 uM
Sequence of Catechol O-methyltransferase (Homo sapiens) (P21964 whole entry, looked up): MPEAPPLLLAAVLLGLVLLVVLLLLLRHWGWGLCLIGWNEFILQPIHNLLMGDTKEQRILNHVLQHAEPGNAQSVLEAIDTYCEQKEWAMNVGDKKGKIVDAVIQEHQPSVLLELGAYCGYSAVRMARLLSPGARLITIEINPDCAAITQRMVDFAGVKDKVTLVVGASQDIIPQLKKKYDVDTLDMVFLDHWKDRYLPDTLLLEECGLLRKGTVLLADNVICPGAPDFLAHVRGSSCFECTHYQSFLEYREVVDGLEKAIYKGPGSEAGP
Text: (§1) PI: Matthew D. Hall Ph.D. and Quinlin M. Hanson Ph.D.
(§2) National Center for Advancing Translational Sciences (NCATS)
(§3) National Institute of Health (NIH), Rockville, MD
(§4) Target class profiling (TCP) is a chemical biology approach amenable to investigating understudied biological targets. TCP is achieved by developing a generalizable assay platform and applying it to screen a curated set of compound libraries against representative members of a target class. Small molecule methyltransferases (SMMTase) are a subclass of methyltransferase that act on metabolites to modulate signaling pathways, metabolize xenobiotics, or balance the available methyl pool. We screened four curated libraries totaling 27,574 unique compounds against the SMMTases nicotinamide N-methyltransferase (NNMT), phenylethanolamine N-methyltransferase (PNMT), histamine N-methyltransferase (HNMT), glycine N-methyltransferase (GNMT), catechol O-methyltransferase (COMT), and guanidinoacetate N-methyltransferase (GAMT). The data generated by this TCP can be leveraged for informed tool molecule development. For example, in the associated publication we identified a chemotype of HNMT-selective inhibitors. Additionally, we identified a putative SMMTase-selective inhibitor with potential as a tool molecule for studying broader methyltransferase biology.
(§5) High-through put screening assays were developed at the National Center for Advancing Translational Science (NCATS) for the enzymes NNMT, PNMT, HNMT, GNMT, COMT, and GAMT. Enzymatic activity was measured as a function of SAM cofactor conversion using the MTase Glo kit (Promega) for all enzymes. All assays were performed in 1536-well format with substrates and SAM concentrations at KM values. Enzyme concentration and assay timing were optimized for 10-20% SAM conversion. Initial screening of 27,574 compounds was done as single-point assays using the highest compound concentration (40 uM). […] These compounds were replated in 11-point dose response and assayed against NNMT, PNMT, HNMT, GNMT, COMT, GAMT, and a counter-assay. The IC50 and efficacy (maximal response) values were determined for each dose-response curve. These values are also accounted for in the area under the curve (AUC) values.
(§6) PROTOCOL TABLE (as described by Inglese J, Shamu CE and Guy RK. 2007)
(§7) SEQUENCE No. (e.g., 1, 2, 3, etc.); […] (e.g., Cells, Incubation, Reagent, etc.); VALUE; DESCRIPTION.
(§8) 1; Reagent; 2 uL; SMMTase Enzyme (2x) in reaction buffer, columns 1- 48.
(§9) 2; Reagent; 1 uL; SAM (4x) in reaction buffer, columns 1-48.
(§10) 3; Controls; 23 nL; DMSO in column 4; sinefungin in DMSO (0 uM - 40 uM) in 7-point 1:2 dilution series (n = 2) in column 2.
(§11) 4; Compounds; 23 nL; Columns 5-48.
(§12) 5; Reagent; 1 uL; Substrate (4x) in reaction buffer, columns 2-48.
(§13) 6; Time; 20-30 min; Incubation.
(§14) 7; Reagent; 1 uL; MTase-Glo reagent (5X), columns 1-48.
(§15) 8; Time; 30 min; Incubation.
(§16) 9; Reagent; 5 uL; MTase-Glo Detection reagent, columns 1-48.
(§17) 10; Time; 30 min; Incubation, luminescence evolution.
(§18) 11; Detection; Luminescence; ViewLux uHTS Microplate Imager (PerkinElmer).
(§19) NOTES (numbers refer to Sequence numbers above)
(§20) 1, 2, 5. White Medium Binding Greiner 1536-well plates (Cat #789175-F, Greiner Bio-One, Monroe, NC); Reaction buffer: 50 mM Tris, pH 8.0, 3 mM MgCl2, 1 mM EDTA, 50 mM NaCl, 1 mM DTT, and 0.1 mg/mL BSA. Evaporation was prevented by covering assay plates with metal lids containing holes to allow gas diffusion.
(§21) 1. Six SMMTase were profiled: HNMT, GNMT, PNMT, COMT, NNMT, GAMT
(§22) 5. The corresponding substrate was used for each enzyme: HNMT - 5.3 uM Histamine; GNMT - >500 uM Glycine; PNMT - 16.2 uM Norephinephrine; COMT - 13.7 uM Norephinephrine; NNMT - 3.8 uM Nicotinamide; GAMT - 2.5 uM Guanidinoacetate.6, 8, 10. Room temperature
(§23) 6. Final reaction conditions: 10 nM COMT, 5 uM SAM, 15 uM norepinephrine, 50 mM Tris, pH 8.0, 3 mM MgCl2, 1 mM EDTA, 50 mM NaCl, 1 mM DTT, and 0.1 mg/mL BSA; refer to tables 2 and S1 for specific timing.
8. […]

[2] = molecular target: Glycine N-methyltransferase (Homo sapiens) (UniProt Q14749); conditions: purified enzyme, MTase-Glo SAH luminescence; measured here: GNMT inhibition; at 40 µM; stronger effect = lower value
Sequence of Glycine N-methyltransferase (Homo sapiens) (Q14749 whole entry, looked up): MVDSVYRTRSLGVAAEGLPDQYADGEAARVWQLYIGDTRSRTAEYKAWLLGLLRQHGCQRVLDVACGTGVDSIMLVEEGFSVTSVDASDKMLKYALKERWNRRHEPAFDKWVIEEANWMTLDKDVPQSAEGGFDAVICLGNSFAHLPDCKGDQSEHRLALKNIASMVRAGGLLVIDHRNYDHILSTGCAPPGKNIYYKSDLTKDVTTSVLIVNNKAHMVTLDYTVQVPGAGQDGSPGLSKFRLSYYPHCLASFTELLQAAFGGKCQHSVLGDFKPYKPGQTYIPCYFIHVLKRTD
Text: as §1, §2, §3, §4, §5, §6, §7, §8, §9, §10, §11, §12, §13, §14, §15, §16, §17, §18, §19, §20, §21, §22, §23
8. […]

[3] = molecular target: Guanidinoacetate N-methyltransferase (Homo sapiens) (UniProt Q14353); conditions: purified enzyme, MTase-Glo SAH luminescence; measured here: GAMT inhibition; at 40 µM; stronger effect = lower value
Text: as §1, §2, §3, §4, §5, §6, §7, §8, §9, §10, §11, §12, §13, §14, §15, §16, §17, §18, §19, §20, §21, §22, §23
8. […]

[4] = molecular target: Histamine N-methyltransferase (Homo sapiens) (UniProt P50135); conditions: purified enzyme, MTase-Glo SAH luminescence; measured here: HNMT inhibition; at 40 µM; stronger effect = lower value
Sequence of Histamine N-methyltransferase (Homo sapiens) (P50135 whole entry, looked up): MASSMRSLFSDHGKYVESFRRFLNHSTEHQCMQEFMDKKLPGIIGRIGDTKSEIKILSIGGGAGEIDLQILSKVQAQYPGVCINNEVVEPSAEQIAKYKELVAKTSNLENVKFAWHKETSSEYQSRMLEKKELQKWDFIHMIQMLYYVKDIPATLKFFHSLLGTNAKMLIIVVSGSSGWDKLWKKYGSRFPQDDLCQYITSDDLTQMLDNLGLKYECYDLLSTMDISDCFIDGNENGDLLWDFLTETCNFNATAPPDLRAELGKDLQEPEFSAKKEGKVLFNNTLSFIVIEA
Text: as §1, §2, §3, §4, §5, §6, §7, §8, §9, §10, §11, §12, §13, §14, §15, §16, §17, §18, §19, §20, §21, §22, §23
8. […]

[5] = molecular target: Nicotinamide N-methyltransferase (Homo sapiens) (UniProt P40261); conditions: purified enzyme, MTase-Glo SAH luminescence; measured here: NNMT inhibition; at 40 µM; stronger effect = lower value
Sequence of Nicotinamide N-methyltransferase (Homo sapiens) (P40261 whole entry, looked up): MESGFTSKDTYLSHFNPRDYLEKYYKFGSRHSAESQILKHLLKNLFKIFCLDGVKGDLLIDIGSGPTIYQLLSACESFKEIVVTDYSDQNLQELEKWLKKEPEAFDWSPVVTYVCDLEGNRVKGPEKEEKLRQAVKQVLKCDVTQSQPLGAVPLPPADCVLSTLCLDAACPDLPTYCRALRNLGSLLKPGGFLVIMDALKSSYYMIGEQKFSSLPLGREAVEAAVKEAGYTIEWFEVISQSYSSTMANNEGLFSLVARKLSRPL
Text: as §1, §2, §3, §4, §5, §6, §7, §8, §9, §10, §11, §12, §13, §14, §15, §16, §17, §18, §19, §20, §21, §22, §23
8. […]

[6] = molecular target: Phenylethanolamine N-methyltransferase (Homo sapiens) (UniProt P11086); conditions: purified enzyme, MTase-Glo SAH luminescence; measured here: PNMT inhibition; at 40 µM; stronger effect = lower value
Sequence of Phenylethanolamine N-methyltransferase (Homo sapiens) (P11086 whole entry, looked up): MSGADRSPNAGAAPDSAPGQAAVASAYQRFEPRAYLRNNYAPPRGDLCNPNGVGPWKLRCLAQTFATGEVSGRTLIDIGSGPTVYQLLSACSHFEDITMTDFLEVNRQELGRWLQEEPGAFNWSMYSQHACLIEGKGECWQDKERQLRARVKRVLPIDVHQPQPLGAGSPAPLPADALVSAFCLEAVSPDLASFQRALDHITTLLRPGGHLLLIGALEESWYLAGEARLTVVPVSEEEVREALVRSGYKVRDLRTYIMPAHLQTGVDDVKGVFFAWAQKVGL
Text: as §1, §2, §3, §4, §5, §6, §7, §8, §9, §10, §11, §12, §13, §14, §15, §16, §17, §18, §19, §20, §21, §22, §23
8. […]
% is set by controls: 0 for no effect and ±100 for the full control effect.

| Structure (SMILES) | activity change, negative = inhibition [1] | activity change, negative = inhibition [2] [%] | activity change, negative = inhibition [3] [%] | activity change, negative = inhibition [4] [%] | activity change, negative = inhibition [5] [%] | activity change, negative = inhibition [6] [%] |
| --- | --- | --- | --- | --- | --- | --- |
| COc1ccc(NC(=O)c2ccc(-c3ccc(C(=N)N)cc3C)cc2)cc1N1CCN(C)CC1 | -7.6% (active) | -8.27 | -7.77 | -66.3 | -22.1 | -8.76 |
| COCC(=O)Nc1ncncc1-c1noc([C@@H]2CCCN2Cc2cc(OC)c(OC)c(OC)c2)n1 | -16.9% (inactive) | -9.35 | -8.08 | -8.93 | -16.4 | -12.8 |
| Cn1nccc1C(=O)NC1CCCN(c2cc(N3CCCC3)ncn2)C1 (stereo unspecified) | -8.51% (inactive) | -8.51 | -10.5 | -21.6 | -17.7 | -11.9 |
| O=C(NCc1ccc2c(c1)OCO2)c1sc(=S)n2c1[nH]c(=O)c1ccccc12 | -20.2% (active) | -52.7 | 0 | -2.67 | -35.9 | -28.2 |
| O=C(Cn1nc2n(Cc3ccc(F)cc3)c(=O)c3ccccc3n2c1=O)c1cccc(Cl)c1 | 5.66% (inactive) | 4.51 | 0 | 7.94 | -8.66 | 4.49 |
| O=c1c2ccccc2n2c(=O)n(Cc3ccccc3)nc2n1Cc1ccc(F)cc1 | 6.23% (inactive) | 9.17 | 3.06 | 12.4 | 6.51 | 5.22 |

— PubChem BioAssay AID1745853 (National Center for Advancing Translational Sciences (NCATS), 2022)
